Experimental findings from PubChem BioAssay (Tox21) are described below.

The structures appear in SMILES notation. Values without a mark were called inactive. Results filed as inconclusive are left out. Activity calls are given as the source filed them. Unless noted, calls follow the shape of the dose curve; as a rule, active = well fitted curve in the direction sought with a large enough effect in the repeat runs; inconclusive = weak or mixed curves; inactive = no such curve, though single readings can be large; an effect the other way counts as inactive or inconclusive.

Assay [1] is described as follows: qHTS assay for small molecules that induce genotoxicity in human embryonic kidney cells expressing luciferase-tagged ATAD5 (AID 651632). Also: nearly all actives have a fitted effect of over 15% in size. Also: potency is read from the fitted curve at half-maximal effect. Summed up:
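ATAD5-luc HEK293T, 2,000 cells/well; cpd or DMSO pin-transferred; 16 hr, 37C/5% CO2; Amplite 30 min RT; luminescence.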

Assay [2] in a line: qHTS assay for small molecules that induce genotoxicity in human embryonic kidney cells expressing luciferase-tagged ATAD5 - cell viability (AID 651634; calls by dose curve; also: nearly all actives have a fitted effect of over 25% in size; also: potency is read from the fitted curve at half-maximal effect). A digest of the protocol:
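Fluorescence from CellTiter-Fluor, reporting protease activity within live cells, served as the viability read-out. HEK293T cells carrying luciferase-tagged ATAD5 had been treated with compound for 15.5 hr at 37C.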

The nature of assay [3]: qHTS assay for small molecule disruptors of the mitochondrial membrane potential - cell viability (AID 720634; calls by dose curve; also: nearly all actives have a fitted effect of over 20% in size; also: potency is read from the fitted curve at half-maximal effect). A digest of the protocol: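 Cells: HepG2, 2,000/well, attached overnight. Compound 1 hr, 37 C/5% CO2. +m-MPI dye, +CellTiter-Glo 30 min RT. Readout: luminescence (ATP).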
Assay [4] in a line: qHTS assay for small molecule disruptors of the mitochondrial membrane potential (AID 720635). Also: potency is read from the fitted curve at half-maximal effect. A digest of the protocol:
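HepG2 cells exposed to compound 1 hr at 37C, then Mito-MPS dye 30 min. Ratio read of aggregate (540/590 nm) versus monomer (490/535 nm) fluorescence.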

Assay [5] in a line: qHTS assay to test for compound auto fluorescence at 590 nm (red) in HepG2 cells (AID 720674). A digest of the protocol: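 HepG2 cells, 2,000 per well in MEM with 10% FBS, attached overnight at 37 C, then got 23 nL compound or DMSO. After 1 hr at 37 C, 5% CO2, red fluorescence was read at 540/590 nm against Rose Bengal sodium as reference.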
Assay [6] is described as follows: qHTS assay to test for compound auto fluorescence at 535 nm (green) in HepG2 cells (AID 720675).
Assay [7] in a line: qHTS assay to test for compound auto fluorescence at 460 nm (blue) in HEK293 cells (AID 720678). A digest of the protocol: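 HEK293 cells (2,000/well, medium with 10% dialyzed FBS) attached 4-5 hr, then exposed to compound overnight at 37C, 5% CO2. Blue fluorescence read at 405/460 nm, with triamterene as reference fluorophore.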
The nature of assay [8]: qHTS assay to test for compound auto fluorescence at 590 nm (red) in HEK293 cells (AID 720679). Summed up:
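HEK293 cells (2,000/well, 10% dialyzed FBS) attached 4-5 hr, then dosed with compound or DMSO and incubated overnight at 37C, 5% CO2. Red fluorescence read at 540/590 nm, Rose Bengal sodium as reference fluorophore.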

Assay [9] can be described thus: qHTS assay to test for compound auto fluorescence at 535 nm (green) in HEK293 cells (AID 720680).
Assay [10] is described as follows: qHTS assay to test for compound auto fluorescence at 535 nm (green) in HEK293 cell free culture (AID 720682). A digest of the protocol:
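Green-label autofluorescence (485 nm excitation, 535 nm emission) measured on compound added to cell-free culture medium (DMEM, 10% FBS). Output is expressed relative to fluorescein.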

Assay [11] can be described thus: qHTS assay to test for compound auto fluorescence at 590 nm (red) in HEK293 cell free culture (AID 720683). Summed up:
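Cell-free wells of DMEM with 10% FBS received compound, and intrinsic fluorescence was read at excitation/emission 540/590 nm. Values expressed as equivalence to Rose Bengal sodium.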

The nature of assay [12]: qHTS assay to test for compound auto fluorescence at 590 nm (red) in HepG2 cell free culture (AID 720684). A digest of the protocol:
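Compound was pinned into wells holding MEM with 10% FBS and no cells, and red fluorescence was read at Ex/Em 540/590 nm. Signal is expressed as auto fluorescence equivalency relative to Rose Bengal sodium.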

A short description of assay [13]: qHTS assay to test for compound auto fluorescence at 535 nm (green) in HepG2 cell free culture (AID 720686).
Assay [14] in a line: qHTS assay to test for compound auto fluorescence at 460 nm (blue) in HepG2 cells (AID 720687). A digest of the protocol: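 HepG2 cells in MEM with 10% FBS, attached overnight at 37 C, were exposed to compound or DMSO for 1 hr at 37 C, 5% CO2. Blue fluorescence was read at 405/460 nm, with triamterene as reference fluorophore.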
Assay [15] has as its target Glucocorticoid receptor (Homo sapiens) (UniProt P04150). Description: qHTS assay to identify small molecule antagonists of the glucocorticoid receptor (GR) signaling pathway (AID 720692; active = well fitted inhibition curve with a large enough effect in the signal ratio in the repeat runs, not every such curve was filed as active; the % refers to the signal ratio). A digest of the protocol:
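HeLa GR-bla cells; cmpd + dex 5 nM final, 18 h 37 C; LiveBLAzer B/G FRET substrate 2 h RT; fluorescence intensity read. Antagonist mode, qHTS.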

Assay [16] can be described thus: qHTS assay to test for compound auto fluorescence at 460 nm (blue) in HepG2 cell free culture (AID 720685). A digest of the protocol:
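Compound (23 nL) or DMSO pinned into cell-free MEM with 10% FBS; blue fluorescence read at 405/460 nm excitation/emission, expressed as auto-fluorescence equivalency to triamterene.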

A short description of assay [17]: qHTS assay to test for compound auto fluorescence at 460 nm (blue) in HEK293 cell free culture (AID 720681). Summed up:
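Compounds were added to cell-free DMEM with 10% FBS and fluorescence read directly. The blue channel used 405 nm excitation and 460 nm emission, with triamterene as the reference fluorophore.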

The target of assay [18] is Glucocorticoid receptor (Homo sapiens) (UniProt P04150). Description: qHTS assay to identify small molecule agonists of the glucocorticoid receptor (GR) signaling pathway (AID 720691; active = well fitted activation curve with a large enough effect in the signal ratio in the repeat runs, not every such curve was filed as active; the % refers to the signal ratio). Summed up: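 Fluorescence intensity from LiveBLAzer B/G FRET substrate (2 h, room temperature) reports beta-lactamase expression driven by the glucocorticoid response element in GR-bla HeLa cells after 18 h compound exposure at 37 C.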
Chain of Glucocorticoid receptor (Homo sapiens) (P04150 whole entry, looked up): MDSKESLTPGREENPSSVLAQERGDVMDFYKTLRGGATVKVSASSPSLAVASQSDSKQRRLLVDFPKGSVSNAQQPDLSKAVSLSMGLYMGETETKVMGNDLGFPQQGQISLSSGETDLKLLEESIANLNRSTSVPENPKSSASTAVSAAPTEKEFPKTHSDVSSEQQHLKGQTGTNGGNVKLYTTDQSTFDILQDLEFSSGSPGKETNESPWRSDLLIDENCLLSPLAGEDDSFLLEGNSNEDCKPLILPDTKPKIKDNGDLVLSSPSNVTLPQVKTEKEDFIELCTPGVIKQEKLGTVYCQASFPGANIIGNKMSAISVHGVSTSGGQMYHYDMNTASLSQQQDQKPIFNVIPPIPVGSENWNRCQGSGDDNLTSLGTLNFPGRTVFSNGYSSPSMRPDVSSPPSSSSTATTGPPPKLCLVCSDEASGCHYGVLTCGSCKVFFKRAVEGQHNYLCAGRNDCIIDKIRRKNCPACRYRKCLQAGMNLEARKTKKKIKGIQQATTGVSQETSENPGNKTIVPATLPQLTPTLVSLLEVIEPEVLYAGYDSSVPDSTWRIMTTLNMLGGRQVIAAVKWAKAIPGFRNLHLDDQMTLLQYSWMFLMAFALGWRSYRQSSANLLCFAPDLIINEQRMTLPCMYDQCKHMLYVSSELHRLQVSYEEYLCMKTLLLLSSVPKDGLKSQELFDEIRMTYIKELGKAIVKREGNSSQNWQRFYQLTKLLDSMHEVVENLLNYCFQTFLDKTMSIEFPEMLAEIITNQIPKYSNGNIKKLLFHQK
% is scaled to controls: 0 for no effect and ±100 for the full control effect.

`S=C(SSC(=S)N1CCCCC1)N1CCCCC1`: in assay [1], the Potency was 29.8 µM (active). Moreover, the Potency entry in assay [2], in assay [3], in assay [4], in [7], in [14] and in assay [15] was “inactive” in each case. Further, the call in assay [5], in [6], in [8], in assay [9], in assay [10] and in [11] was inactive. Besides, the compound was called inactive in assay [12] and in assay [13].
For `Clc1ccc(CSC(Cn2ccnc2)c2ccc(Cl)cc2Cl)cc1` (stereo unspecified), the Potency entry in [1], in assay [2] and in assay [3] was “inactive” throughout. Further, the fluorescence, relative to Rose Bengal in assay [5] was -0.0239% [at 18.6 µM]. Also, the fluorescence, % of fluorescein control in assay [6] was -0.0068% [at 18.6 µM]; in assay [13], -0.107% [at 18.6 µM]. The fluorescence, % of triamterene in [7] is -0.071% [at 18.6 µM]. The values for the fluorescence, % of fluorescent control in assay [8], in [11] and in assay [14] were 0.517% [at 18.6 µM], 0.289% [at 18.6 µM] and 0.0355% [at 18.6 µM], respectively. Further, in assay [9], the fluorescence, % of fluorescein was -0.0144% [at 18.6 µM]. In addition, in assay [10], the activity change was -0.0182% [at 18.6 µM]. Besides, in assay [12], the fluorescence, % of Rose Bengal was -0.065% [at 18.6 µM].
With `CC(C)C1CCC(Cc2ccc(Cl)cc2)C1(O)Cn1cncn1` (stereo unspecified), the Potency entry in [1], in assay [16] and in assay [14] was “inactive” each time. The figures for the Potency in assay [2] and in assay [4] were 53.9 µM (active) and 15.2 µM (active), respectively. In addition, the result in assay [5], in [6], in assay [8], in assay [9], in assay [10] and in [11] was inactive. Moreover, the call in assay [12] and in [13] was inactive.
On to `CC(C)N1C(=O)N(c2ccccc2)CSC1=NC(C)(C)C`, for which the Potency result in assay [1], in assay [7], in assay [17], in assay [16], in [14] and in assay [18] was “inactive” in each case. The Potency was 15.4 µM (active) in [3] and 38.6 µM (active) in assay [4]. Also, the result in [5], in assay [6], in assay [8], in assay [9], in [10] and in assay [11] was inactive. The outcome in [12] and in assay [13] was inactive.
As to `CCc1nn(C)c(C(=O)NCc2ccc(C(C)(C)C)cc2)c1Cl`, the Potency result in assay [1], in assay [2], in assay [7] and in assay [14] was “inactive” in each case. The Potency in assay [3] is 12.2 µM (active); in assay [4], 15.4 µM (active). Further, the compound was classed as inactive in assay [5], in [6], in [8], in assay [9], in [11] and in assay [12]. The compound was called inactive in assay [13].
In the case of `C=CC(=O)OCC(COC(=O)C=C)(COC(=O)C=C)COC(=O)C=C`, the figures for the Potency in [1] and in assay [2] were 5.45 µM (active) and 12.2 µM (active), respectively. Further, the Potency entry in assay [3], in assay [7], in assay [17], in assay [16] and in [14] was “inactive” throughout. Also, the call in [5], in [6], in assay [8], in assay [9], in assay [10] and in [11] was inactive. Also, the call in assay [12] and in assay [13] was inactive.
As to `O=C(CCl)Nc1ccccc1`, the Potency result in [1], in assay [3], in assay [7], in assay [17], in [16] and in assay [14] was “inactive” in each case. In addition, the Potency in assay [2] is 48.6 µM (active). Besides, the compound was classed as inactive in assay [5], in assay [6], in assay [8], in [9], in [11] and in assay [12]. The result in assay [13] was inactive.
Turning to `O=C(CCCN1CCC2(CC1)C(=O)NCN2c1ccccc1)c1ccc(F)cc1`, the Potency entry in assay [1], in assay [2], in [3], in assay [7], in assay [17] and in assay [14] was “inactive” throughout. Also, the Potency result in assay [18] and in [15] was “inactive” in each case. Besides, the Potency in [4] was 3.35 µM (active). Moreover, the compound was classed as inactive in assay [5], in [6], in [8], in [9], in [10] and in [11]. The result in assay [12] and in assay [13] was inactive.
